Among all 190,000 compounds or so, about 3,500 (1.8%) were called active.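 The calls were made as follows: active = inhibition above a set limit, 3 SD over mean compound inhibition (cut at about 8.4% in these data); inactive = the rest.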 Shown is part of a subset that was picked to be rich in actives.
assay: RAM signaling blockers in budding yeast – dse1pr::URA3 reporter, 5-FOA selection, primary screen (AID 868);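 also: 0% = DMSO-only wells with no growth and 100% = 10 µM 1-NA-PP1 full growth; inhibition rescues growth on 5-FOA so higher OD means more RAM inhibition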; conditions: S. cerevisiae dse1pr::URA3 reporter, 5-FOA growth OD615, 2 d; at 50 µM; hits give high values; analog-sensitive cbk1-as2 kinase mutant strain

Row | Compound | inhibition
1 | O=C(CN1C(=O)NC2(CCCCCC2)C1=O)NC1CC1 | -0.87% (inactive)
2 | C=CCn1c(SCn2nnc3ccccc3c2=O)nnc1-c1ccc(Cl)cc1 | 1.52% (inactive)
3 | COc1ccc(C2CC(c3cccs3)=NN2c2ccc(F)cc2)cc1OC (stereo not drawn) | 2.78% (inactive)
4 | CCn1c(=O)cc(O)c2ccccc21 | -0.4% (inactive)
5 | COCCCNc1nc2c(-c3cccc(C(F)(F)F)c3)nnn2c2ccccc12 | 4.26% (inactive)
6 | O=C(c1cccc2ccccc12)N1CCN(c2ccccc2F)CC1 | -0.35% (inactive)
7 | O=C(NCc1ccccc1)[C@H]1C[C@@H]1[C@H](NP(=O)(c1ccccc1)c1ccccc1)c1ccccc1 | 19% (active)
8 | COCCN(CC(=O)Nc1ccccc1C)S(=O)(=O)c1ccc(S(=O)(=O)N2CCCC2)cc1 | 9.62% (active)
9 | COc1ccc(O[C@H]2C=C[C@@H](c3ccccc3)O[C@@H]2CO/N=C/C[C@@H]2C=C[C@H](OC(C)=O)[C@@H](COC(C)=O)O2)cc1 | 13.9% (active)
10 | O=C(CN1CCN(C/C=C/c2ccccc2)CC1)Nc1ccc(F)cc1F | 0.69% (inactive)
11 | CCOC(=O)C1CCN(CCC(=O)Nc2cccc(C)c2)CC1 | 0.78% (inactive)
12 | Nc1ccc(-c2nnc(-c3ccc(-c4ccccc4)cc3)o2)cc1 | 6.59% (inactive)
13 | COc1ccc(C(=O)OCC(=O)NCC2CCCCC2)cc1S(=O)(=O)N1CCCc2ccccc21 | 2.15% (inactive)
14 | O=C(COC(=O)CSc1nnc(-c2ccc(Cl)cc2)o1)Nc1cc(Cl)cc(Cl)c1 | 2.39% (inactive)
15 | CCOC(=O)Cc1cc(=O)[nH]c(=O)[nH]1 | -0.76% (inactive)
16 | Cc1cc(C2=NNC(=Nc3ccc(S(=O)(=O)N4CCOCC4)cc3)SC2)c(C)n1CC1CCCO1 (stereo not drawn) | 5.9% (inactive)
17 | O=C(CN1CCN(S(=O)(=O)c2ccc(Br)cc2)CC1)Nc1ccccc1C(=O)c1ccccc1 | 3.25% (inactive)
18 | Cc1ccc(N2CCN(C3=NC(=O)/C(=C\c4cccs4)S3)CC2)cc1 | 2.02% (inactive)
19 | Cn1c(=O)c2c(ncn2CC(=O)N/N=C/c2cn[nH]c2-c2ccc(F)cc2)n(C)c1=O | 1.49% (inactive)
20 | COc1ccc(CCNC2=C(Cl)C(=O)N(Cc3ccccc3)C2=O)cc1OC | 8.57% (active)
21 | Cc1ccc(NC(=S)NC(=O)c2ccc(-c3ccccc3)cc2)c(C)c1 | 8.7% (active)
22 | CN(C)CCCNC(=S)NCc1ccc(Cl)cc1 | 0.25% (inactive)
23 | N#C/C(=C(/O)COc1cccc2ccccc12)c1nc2ccccc2[nH]1 | 2.62% (inactive)
24 | CN1CCN(C(=O)CCc2ncc(C(F)(F)F)cc2Cl)CC1 | -0.55% (inactive)

Row | Compound | inhibition
25 | Cc1cc([N+](=O)[O-])ccc1NC(=O)c1ccc(NC(=O)C(C)C)cc1 | 0% (inactive)
26 | CN(C)S(=O)(=O)c1cccc(NC(=O)COC(=O)/C=C/c2cccs2)c1 | 0.87% (inactive)
27 | COc1ccc([N+](=O)[O-])cc1NC(=O)c1ccc(N(Cc2ccccc2C)S(C)(=O)=O)cc1 | 4.39% (inactive)
28 | COc1ccc(NC(=O)COC(=O)c2ccc(NS(=O)(=O)/C=C/c3ccccc3)cc2)cc1 | 4.45% (inactive)
29 | CC(=O)c1c(Nc2ccccc2)sc(C(=O)c2ccccc2)c1C | 13.4% (active)
30 | COc1cccc(CNn2cn[nH]c2=S)c1OCc1ccccc1 | 1.01% (inactive)
31 | C=CCn1c(N)c(S(=O)(=O)c2cccs2)c2nc3ccccc3nc21 | 1.69% (inactive)
32 | O=c1c(-c2ccccc2)cnc2n1CCS2 | 0.49% (inactive)
33 | COc1ccc(C)cc1NC(=S)Nc1ccccc1SC | 0.14% (inactive)
34 | COCCNC(=O)C(c1ccc(O)cc1)N(C(=O)CCC(=O)Nc1nccs1)c1ccc(C)cc1 (stereo not drawn) | 0.98% (inactive)
35 | O=C(CN1CCOCC1)Nc1c(Cl)cc(Cl)cc1Cl | -0.37% (inactive)
36 | N/C(Cc1ccc([N+](=O)[O-])cc1)=N\OC(=O)COc1ccc2ccccc2c1 | 12% (active)
37 | COc1cc(/C=C/C(=O)O)cc(S(=O)(=O)Nc2ccccc2SC)c1OC | 5.01% (inactive)
38 | COc1cc(C2C(C(=O)c3ccc(C)o3)=C(O)C(=O)N2CCc2ccccc2)ccc1O (stereo not drawn) | 9.49% (active)
39 | O=C(NC(=S)Nc1cccc(-c2ccc(CO)o2)c1)c1cccs1 | 9.61% (active)
40 | COc1cc(C)c(S(=O)(=O)N2CCOCC2)c(C)c1C | 0.98% (inactive)
41 | O=S(=O)(Nc1ncccn1)c1ccc(NS(=O)(=O)c2cccc(Cl)c2Cl)cc1 | 1.52% (inactive)
42 | COC(=O)N/N=C/c1ccc(/C=N/NC(=O)OC)cc1 | 1.05% (inactive)
43 | O=C(O)/C=C/c1cn(Cc2ccccc2)nc1-c1cccs1 | 4% (inactive)
44 | O=C(NCCCN1CCOCC1)c1ccccc1NS(=O)(=O)c1ccc(Br)cc1 | 1.86% (inactive)
45 | O=c1c(Cl)c(NCc2ccc(F)cc2Cl)cnn1C12CC3CC(CC(C3)C1)C2 | 6.9% (inactive)
46 | COc1cc(CN(C)Cc2nc3cc(C(F)(F)F)ccc3c(=O)[nH]2)ccc1OC(F)F | 2.67% (inactive)
47 | OC1CSc2nc3ccccc3n2C1 (stereo not drawn) | 0% (inactive)
48 | N#C/C(=C(/O)COC(=O)COc1ccc(Cl)cc1)c1nc2ccccc2[nH]1 | 3.15% (inactive)

Row | Compound | inhibition
49 | CC(=O)Nc1ccc(NC(=O)CSCc2cnn(-c3ccccc3)c2-n2cccc2)cc1 | 0.44% (inactive)
50 | Cc1c(CN2CCCCC2)c(O)n(CCO)c(=O)c1C#N | 1.68% (inactive)
51 | CC(C)c1csc(CN2CCC(CO)(Cc3ccccc3)CC2)n1 | 1.22% (inactive)
52 | COc1cc(/C=N/O)cc(Br)c1OCc1cccc(Cl)c1 | 9.47% (active)
53 | Cc1ccc(COc2ccc(/C=N/NC(=O)CN3CCCCC3)cc2)cc1 | 0.5% (inactive)
54 | C=CCOC(=O)C1=C(C)NC(SCC(=O)OCC)=C(C#N)C1c1ccc(C)cc1 (stereo not drawn) | 17.7% (active)
55 | Cc1ccc(C(=O)N/C(=C/c2cccs2)C(=O)NCC2CCCO2)cc1 (stereo not drawn) | 0.13% (inactive)
56 | Cc1nn(-c2ccccc2)c(C)c1/C=N/NC(=O)CSc1nc2ccccc2c(=O)n1-c1ccccc1 | 2.56% (inactive)
57 | COC(=O)Cn1c(=NC(=O)c2cc(OC)c(OC)c(OC)c2)sc2cc(OC)ccc21 | 5.03% (inactive)
58 | Fc1ccccc1Cn1cnc(NC(=S)NCCc2ccccc2)n1 | 6.41% (inactive)
59 | CCOC(=O)C(NC(C)=O)C(=O)Nc1ccc(OC)cc1 (stereo not drawn) | 1.23% (inactive)
60 | COc1cccc(C(=O)Nc2ccc(N3CCCC3)cc2)c1 | 1.61% (inactive)
61 | Cc1cc(C)n(Cc2cnc(N3CCOCC3)s2)n1 | 0.36% (inactive)
62 | Cn1cc(/C=C/C(=O)N2CCCC(C(=O)c3ccc(C(F)(F)F)cc3)C2)cn1 (stereo not drawn) | -1.92% (inactive)
63 | COc1ccc(N2CCN(C(=O)/C(C#N)=C/c3ccccc3)CC2)cc1 | 8.69% (active)
64 | Cc1ccc(OC(=O)c2cc3ccccc3o2)cc1 | 0.41% (inactive)
65 | Cc1ccc(C(=O)NCCNC(=O)c2ccccc2)cc1 | 0.24% (inactive)
66 | COc1ccc(C2CC(c3cccs3)=NN2c2nc(C)c(C(C)=O)s2)cc1OC (stereo not drawn) | 9.6% (active)
67 | Cc1cc(Cl)ccc1OCCCC(=O)NCc1ccccn1 | -1.48% (inactive)
68 | COc1cc(N/C=C2\CC(=O)NC(C)=C2C#N)cc(OC)c1OC | 2.13% (inactive)
69 | O=C(COc1ccccc1)NCc1ccc2c(c1)OCO2 | 3.27% (inactive)
70 | CC1=C(C(=O)OCc2ccccc2)C(c2ccc(C(F)(F)F)cc2)NC(=O)N1CCCCCC(=O)O (stereo not drawn) | 7.19% (inactive)
71 | NS(=O)(=O)c1ccc(CCNC(=O)c2ccc([N+](=O)[O-])cc2[N+](=O)[O-])cc1 | 0% (inactive)
72 | COC(=O)c1ccc(C2C(Oc3ccccc3C)C(=O)N2CCc2ccc(OC)c(OC)c2)cc1 (stereo not drawn) | 12.4% (active)

Row | Compound | inhibition
73 | O=C(COC(=O)CNC(=O)c1ccccc1F)NCC(F)(F)F | 3.2% (inactive)
74 | COc1cc(N2CCCC2)c(OC)cc1/C=C(/C#N)c1cccc(Br)c1 | 8.59% (active)
75 | CCC/C=C(\CCC)C(NC(=O)Cc1ccccc1)c1ccc(C(=O)OC)cc1 (stereo not drawn) | 8.71% (active)
76 | CCOc1cc(/C=N/O)ccc1OCc1ccccc1F | 0.13% (inactive)
77 | O=C(COC(=O)c1ccc(Cl)nc1)NCc1cccs1 | 1% (inactive)
78 | COC(=O)Cc1csc(/N=C/c2c(O)n(-c3cccc(C(F)(F)F)c3)c(=O)c3ccccc23)n1 | 8.86% (active)
79 | Nc1nc(SCc2ccc([N+](=O)[O-])cc2)c2ncn(C3OC(CO)C(O)C3O)c2n1 (stereo not drawn) | 1.26% (inactive)
80 | N/C(=N\OC(=O)COc1ccc([N+](=O)[O-])cc1)c1ccc(Br)cc1 | 2.29% (inactive)
81 | Cc1ccc(-n2nc(C)c(/C=N/NC(=O)c3cccs3)c2Cl)cc1 | 5.29% (inactive)
82 | Cc1ccc(C(C[N+](=O)[O-])c2c(C)cc3ccccn23)cc1 (stereo not drawn) | 5.1% (inactive)
83 | Cc1cccc(N2C(=O)c3cccnc3C2=O)c1 | 0.23% (inactive)
84 | CCC[C@@H]1C[C@@]1(CCC)[C@@H](NC(=O)c1ccccc1)c1ccc(C(=O)OC)cc1 | 9.65% (active)
85 | CN(C)c1nnnn1-c1ccc(Cl)cc1 | -0.37% (inactive)
86 | CC(NC(=O)COC(=O)c1ccc(Cl)cc1O)c1ccc(F)cc1 (stereo not drawn) | 3.6% (inactive)
87 | O=C(Nc1ccc2c(c1)CCC2)c1ccc(Br)s1 | 1.86% (inactive)
88 | Cc1ccc(-c2noc(CSc3nnc(-c4ccccc4)n3C)n2)cc1 | 2.09% (inactive)
89 | COc1cc(/C=C(\C#N)C(=O)Nc2ccc3ccccc3c2)c([N+](=O)[O-])cc1OC | -0.51% (inactive)
90 | Cc1cccc(C2=N/C(=C/c3cccs3)C(=O)O2)c1 | 4.44% (inactive)
91 | O=C(CCC(=O)OCC(F)(F)C(F)F)NCc1ccccc1 | -0.39% (inactive)
92 | CCCSc1nc(NCc2ccco2)c2c3c(sc2n1)COC(C)(CC)C3 (stereo not drawn) | 13.4% (active)
93 | Cc1cccc(-n2c(SCC(=O)Nc3cccc(S(=O)(=O)NC4=NCCCCC4)c3)nc3ccccc3c2=O)c1C | 11.7% (active)

Source: PubChem BioAssay AID868 (SRMLSC, 2007)
